Results from paper PMC6919601, “Identification of Plasmodium dipeptidyl aminopeptidase allosteric inhibitors by high throughput screening” (PLoS ONE, 2019).
About 230 (0.21%) of roughly 110,000 compounds showed an effect of 50% or more. The sample as a whole holds a higher share of strong results than the screen did.

Target: DPAP1 (Plasmodium falciparum, UniProt Q8IIJ9)
Assay: primary screen, percent inhibition; read by cleavage of a fluorogenic dipeptide substrate; higher = more effect of the substance
Design: species or system P. falciparum D10 trophozoite lysates; single well
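Note: 30 min substrate incubation versus DMSO and 10 µM JCP410 controls.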

Sequence of DPAP1 (Q8IIJ9 whole entry, looked up): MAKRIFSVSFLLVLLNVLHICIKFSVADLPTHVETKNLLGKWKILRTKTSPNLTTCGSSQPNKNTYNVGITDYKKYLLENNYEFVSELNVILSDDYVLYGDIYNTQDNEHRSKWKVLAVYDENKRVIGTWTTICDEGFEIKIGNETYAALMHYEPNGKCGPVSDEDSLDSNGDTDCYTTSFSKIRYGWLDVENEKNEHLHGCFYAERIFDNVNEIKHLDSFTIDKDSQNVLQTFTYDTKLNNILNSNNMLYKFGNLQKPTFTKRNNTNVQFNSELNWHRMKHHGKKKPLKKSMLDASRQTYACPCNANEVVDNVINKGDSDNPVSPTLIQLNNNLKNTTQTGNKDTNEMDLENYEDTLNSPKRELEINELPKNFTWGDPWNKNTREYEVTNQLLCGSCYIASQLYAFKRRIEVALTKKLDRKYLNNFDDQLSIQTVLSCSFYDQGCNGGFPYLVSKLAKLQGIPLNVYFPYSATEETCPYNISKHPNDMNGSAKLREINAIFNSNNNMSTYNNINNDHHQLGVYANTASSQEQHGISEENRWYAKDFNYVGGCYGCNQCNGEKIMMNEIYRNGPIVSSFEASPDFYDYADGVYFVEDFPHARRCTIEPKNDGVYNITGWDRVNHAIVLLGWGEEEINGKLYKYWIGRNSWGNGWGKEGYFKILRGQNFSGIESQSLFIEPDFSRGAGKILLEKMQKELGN

| Compound | % Inhibition @ 10 uM |
| --- | --- |
| COCCNC(=O)CCNS(=O)(=O)c1ccc(C)cc1 | -0.256% |
| Cc1c(CC(C)C)nc(N)c(C#N)c1-c1ccc(F)cc1 | 2.92% |
| COc1ccccc1N1C(=O)CC(N2CCN(C)CC2)C1=O (stereo not drawn) | -6.08% |
| NC(=O)c1c(NC(=O)C2CC2)sc2c1CCCCCC2 | 5.39% |
| CCCCCCc1cc2cc(-c3csc(N)n3)c(=O)oc2cc1O | 1.12% |
| Cc1ccc2c(c1Br)C1(C(=O)N2)C(C#N)=C(N)Oc2cc(N)ccc21 (stereo not drawn) | 5.35% |
| N#CC1=C2SCN(Cc3ccco3)CN2C(=O)CC1c1ccc(Cl)cc1 (stereo not drawn) | 42.2% |
| CCCCNC(=O)c1cnn2c(C(F)F)cc(-c3ccccc3)nc12 | 4.08% |
| O=C(NCCc1ccccc1)c1noc2c1CCc1ccccc1-2 | -7.85% |
| O=C(c1ccc(Oc2ccccc2)cc1)c1nc2c(n1O)CCCC2 | 1.74% |
| Cn1c2ccccc2c2cnn(CC(=O)N3CCN(c4ncccn4)CC3)c(=O)c21 | 53.7% |
| CC(NCC(O)Cn1nnnc1-c1ccccc1)c1ccccc1 (stereo not drawn) | 2.5% |
| Cn1ccc(C(=O)Nc2sc3c(c2C(N)=O)CCCCC3)n1 | 47% |
| O=C(/C=C/c1ccco1)c1ccc(F)cc1 | 14.1% |
| Cc1ccc(N(CC(=O)Nc2ccc(CC#N)cc2)S(=O)(=O)c2ccccc2)c(C)c1 | -6.77% |
| N#CC1=C2SCN(Cc3ccco3)CN2C(=O)CC1c1cccc2ccccc12 (stereo not drawn) | 45.5% |
| CC(=O)c1c(S)nc(-c2ccccc2)nc1N1CCN(Cc2ccccc2)CC1 | 29.2% |
| COc1ccc(/C=C/C(=O)N2c3ccccc3C(C)(c3ccccc3)CC2(C)C)cc1 (stereo not drawn) | 56.6% |
| CCOc1ccc2c3c(c(=O)oc2c1)CCC3 | -3.38% |
| Cc1nc2c(C(=O)n3ccnc3)cnn2c(C)c1Cc1ccccc1Cl | -0.406% |
| COc1ccc(-c2cc(C(=O)N3CCOCC3)c3ccccc3n2)cc1 | 0.245% |

| Compound | % Inhibition @ 10 uM |
| --- | --- |
| COc1ccc(C2CC(=O)N3CN(CCC(C)C)CSC3=C2C#N)cc1OC (stereo not drawn) | 46.8% |
| CC(=O)ON1C(=O)C(c2ccccc2)=C(c2ccccc2)C1=O | 82% |
| N#Cc1c(S)nc2c(c1/C=C/c1ccccc1)CCC2 | 17.3% |
| C#CCN1C(=O)C(O)(CC(=O)c2ccc3ccccc3c2)c2ccccc21 (stereo not drawn) | -20.7% |
| O=C(CN1CCOCC1)c1c[nH]c2ccccc12 | 7.5% |
| Cn1c2ccccc2c2cnn(CC(=O)N3CCN(c4ccccn4)CC3)c(=O)c21 | 4.53% |
| CCOc1ccc2c(=O)c(Oc3ccccc3)c(C(F)(F)F)oc2c1 | -4.21% |
| CCOC(=O)C1=C(CN2CCC3(CC2)OCCO3)NC(=O)NC1c1cccc(OC)c1OC (stereo not drawn) | 93% |
| O=C1C(Nc2cccc(O)c2)=C(N2CCCCC2)C(=O)c2ccccc21 | 0.162% |
| CN1CSC2=C(C#N)C(c3ccccc3)CC(=O)N2C1 (stereo not drawn) | 32.9% |
| CCOc1ccc(CCNC(=O)c2noc3c2COc2ccccc2-3)cc1OCC | 80.8% |
| N#Cc1c(C(F)(F)F)cc(-c2cccs2)nc1SCC(=O)Nc1nccs1 | 0.121% |
| Cc1cc(/C=C2\C(=N)N3N=C(S(C)(=O)=O)SC3=NC2=O)c(C)n1-c1cccc(C(F)(F)F)c1 | 3.53% |
| O=C(Nc1nc(-c2ccc(Br)cc2)cs1)c1ccco1 | -2.99% |
| CCOC(=O)C1=C(CN2CCN(C(=O)OCC)CC2)NC(=O)NC1c1cccc(OC)c1OC (stereo not drawn) | 2.12% |
| Cc1nsc2ccc(Cl)cc12 | 55% |
| CC(=O)C1=C(C)OC(N)=C(C#N)C1c1ccccc1[N+](=O)[O-] (stereo not drawn) | -1.29% |
| COc1cc(/C=C2/NC(=O)N(Cc3ccccc3F)C2=O)cc(Br)c1O | 63% |
| N#CC1=C2SCN(CCc3ccccc3)CN2C(=O)CC1c1ccc(F)cc1 (stereo not drawn) | 51.6% |
| Cn1cc(CCC(=O)NCc2ccccn2)c2ccccc21 | 3.28% |
| Cc1cc(C)c2c3c1C1C=CCC1CN3C(C(=O)O)C1CC=CC21 (stereo not drawn) | 3.65% |

| Compound | % Inhibition @ 10 uM |
| --- | --- |
| O=C1c2ccccc2C(=O)N1CNc1ccc(Cl)c(Cl)c1 | -1.17% |
| Cc1oc2ncnc(N3CCOCC3)c2c1C(=O)N(C)Cc1ccco1 | 4.76% |
| CC(C)CCNC(=O)c1nnc(-c2ccccc2)o1 | -3.34% |
| Cc1ccc(C)c(-c2csc(Nc3ccc(C)c(Cl)c3)n2)c1 | 0.912% |
| COc1ccc(Br)cc1C1CC(=O)N2CN(Cc3ccccc3)CSC2=C1C#N (stereo not drawn) | 60.8% |
| O=C1/C(=C/c2ccc3nccnc3c2)CC/C1=C\c1ccc2nccnc2c1 | -0.503% |
| O=C1/C(=C\c2cccnc2)CN(Cc2ccccc2)C/C1=C\c1cccnc1 | 0.287% |
| Cc1cc(C)c(C#N)c(SCc2ccccn2)n1 | 66.4% |
| O=C(NCc1ccc(F)cc1)c1noc2c1COc1ccccc1-2 | 69.7% |
| COc1ccc(C2=NN3C(C2)c2cccc(OC)c2OC3(C)C)cc1 (stereo not drawn) | 38.5% |
| COC(=O)c1cc(O)nc(SCc2cccc(C)c2)n1 | 4.47% |
| O=C(CCN1C(=O)C2C3C=CC(C3)C2C1=O)Nc1cccnc1 (stereo not drawn) | -0.551% |
| Cc1[nH]nc(O)c1C(c1c(O)n[nH]c1C)c1c[nH]c2ccccc12 | -6.24% |
| NC(=O)c1ccc(-n2nnnc2SCc2ccc(C(=O)O)cc2)cc1 | 3.05% |
| CCc1nnc(NC(=O)CSc2nc(C(F)(F)F)cc(C)c2C#N)s1 | 59.2% |
| COc1ccc(-n2c(SCC(=O)N3CCOCC3)nc3sc4c(c3c2=O)CCC4)cc1 | 9.91% |
| CCCNC(=O)Cn1nc(C)n2c(cc3cc(OC)ccc32)c1=O | 4.84% |
| COc1ccc(C(=O)CCC(=O)NC2=NCCS2)cc1 | -3.21% |
| CCCc1nc2ccccc2n1Cc1ccccc1OC | 0.913% |
| N#CC1=C2SCC(O)(c3ccccc3)N2C(=O)CC1c1cccs1 (stereo not drawn) | -4.74% |
| c1ccc(CC2CCN(c3ncnc4sc5c(c34)CCCC5)CC2)cc1 | 2.92% |
